Assay results taken from PubChem BioAssay AID1159580 (chemical genetic matrix, 2015).
The whole screen tested about 5,500 compounds, of which about 2,000 (36%) were called active. Another 18% or so got no clear call; they are omitted. Rule as the data show it: active = normalized growth mostly below about 0.91 (no sharp cut-off); inconclusive = no clear call, values can overlap the other calls; inactive = mostly above about 0.92. The list shows a part of the results.

Assay: chemical genetic growth profiling, strain panel (AID 1159580);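 also: tested at 20 µM; growth read once vehicle control cultures reached saturation at 30 °C; 1 = growth at the plate median or of vehicle wells; lower values mean less growth of the strain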
Conditions: S. cerevisiae deletion strains, growth OD

Measured: normalized growth

CC(C)(Oc1ccc(C2CC2(Cl)Cl)cc1)C(=O)O (stereo unspecified)
inactive: locus YAL021C, strain ccr4, active compounds read low 1 | locus YAL026C, strain drs2, active compounds read low 1 | locus YAL030W, strain snc1, active compounds read low 1 | locus YAL040C, strain CLN3, active compounds read low 0.988 | locus YBL061C, strain skt5, active compounds read low 0.997 | locus YBR009C, strain hhf1, active compounds read low 0.995 | locus YBR023C, strain chs3, active compounds read low 0.992 | locus YBR171W, strain sec66, active compounds read low 0.996 | locus YBR231C, strain swc5, active compounds read low 0.997 | locus YBR279W, strain paf1, active compounds read low 1.02 | locus YCL011C, strain gbp2, active compounds read low 1.01 | locus YCL016C, strain dcc1, active compounds read low 0.992 | locus YCL061C, strain MRC1 (second series), active compounds read low 0.988 | locus YCL061C, strain MRC1, active compounds read low 0.99 | locus YCL069W, strain vba3, active compounds read low 1.01 | locus YCR088W, strain abp1, active compounds read low 0.997 | locus YDL005C, strain med2, active compounds read low 0.998 | locus YDL040C, strain nat1, active compounds read low 1 | locus YDR001C, strain nth1, active compounds read low 1.01 | locus YDR069C, strain doa4, active compounds read low 1 | locus YDR137W, strain rgp1, active compounds read low 0.964 | locus YDR159W, strain sac3, active compounds read low 0.997 | locus YDR195W, strain ref2 0.989 | locus YDR297W, strain sur2, active compounds read low 0.998 | locus YDR334W, strain swr1, active compounds read low 1 | locus YDR335W, strain msn5, active compounds read low 1 | locus YDR392W, strain spt3, active compounds read low 0.944 | locus YEL003W, strain gim4, active compounds read low 1.02 | locus YEL037C, strain rad23, active compounds read low 1.01 | locus YEL061C, strain CIN8 (second series), active compounds read low 1.01 | locus YER002W, strain NOP16, active compounds read low 0.962 | locus YER015W, strain faa2, active compounds read low 0.994 | locus YER016W, strain bim1, active compounds read low 1 | locus YER111C, strain swi4, active compounds read low 0.998 | locus YER155C, strain BEM2 (second series), active compounds read low 1 | locus YFR010W, strain ubp6, active compounds read low 0.99 | locus YGL167C, strain pmr1, active compounds read low 0.998 | locus YGL173C, strain kem1, active compounds read low 1 | locus YGL227W, strain vid30, active compounds read low 1 | locus YGL240W, strain doc1, active compounds read low 1 | locus YGL253W, strain hxk2, active compounds read low 1.01 | locus YHR013C, strain ard1, active compounds read low 0.973 | locus YHR027C, strain rpn1, active compounds read low 0.995 | locus YHR142W, strain chs7, active compounds read low 1 | locus YJL092W, strain hpr5, active compounds read low 1.01 | locus YJL095W, strain BCK1 (second series), active compounds read low 0.997 | locus YJL115W, strain asf1, active compounds read low 0.999 | locus YJL129C, strain trk1, active compounds read low 0.987 | locus YJL154C, strain vps35, active compounds read low 1.01 | locus YJL164C, strain tpk1, active compounds read low 1 | locus YJL166W, strain qcr8, active compounds read low 0.985 | locus YJL187C, strain SWE1, active compounds read low 0.992 | locus YKL160W, strain elf1, active compounds read low 0.978 | locus YKR026C, strain gcn3, active compounds read low 0.997 | locus YKR091W, strain srl3, active compounds read low 1 | locus YLL001W, strain dnm1, active compounds read low 0.968 | locus YLL026W, active compounds read low 1 | locus YLL041C, strain sdh2, active compounds read low 1.01 | locus YLR027C, strain aat2, active compounds read low 0.998 | locus YLR221C, strain rsa3, active compounds read low 0.994 | locus YLR258W, strain gsy2, active compounds read low 1 | locus YLR262C, strain YPT6 (second series), active compounds read low 0.981 | locus YLR320W, strain mms22, active compounds read low 0.976 | locus YLR342W, strain FKS1, active compounds read low 1 | locus YLR357W, strain rsc2, active compounds read low 1.01 | locus YLR370C, strain arc18, active compounds read low 1 | locus YLR384C, strain iki3, active compounds read low 1 | locus YML120C, strain ndi1, active compounds read low 0.985 | locus YMR058W, strain fet3, active compounds read low 1 | locus YMR125W, strain sto1, active compounds read low 0.996 | locus YMR129W, active compounds read low 0.996 | locus YMR205C, strain PFK2, active compounds read low 0.973 | locus YMR231W, strain pep5, active compounds read low 1 | locus YNL071W, strain lat1, active compounds read low 0.998 | locus YNL153C, strain GIM3, active compounds read low 1.01 | locus YNL175C, strain NOP13, active compounds read low 0.98 | locus YNL197C, strain WHI3, active compounds read low 1.08 | locus YNL209W, strain ssb2, active compounds read low 1 | locus YNL224C, strain SQS1, active compounds read low 0.99 | locus YNL248C, strain rpa49, active compounds read low 1 | locus YNL322C, strain KRE1 (second series), active compounds read low 0.984 | locus YNR049C, strain mso1, active compounds read low 1 | locus YOR001W, strain rrp6, active compounds read low 1.02 | locus YOR070C, strain gyp1, active compounds read low 0.998 | locus YOR080W, strain dia2, active compounds read low 0.988 | locus YOR083W, strain WHI5 (second series), active compounds read low 1.01 | locus YOR083W, strain WHI5, active compounds read low 0.977 | locus YOR106W, strain vam3, active compounds read low 0.972 | locus YOR265W, strain rbl2, active compounds read low 1 | locus YOR270C, strain vph1, active compounds read low 0.99 | locus YOR290C, strain snf2, active compounds read low 1.01 | locus YPL051W, strain arl3, active compounds read low 0.994 | locus YPL078C, strain atp4, active compounds read low 0.993 | locus YPL106C, strain sse1, active compounds read low 0.951 | locus YPL240C, strain hsp82, active compounds read low 1.01 | locus YPL241C, strain CIN2, active compounds read low 0.984
